In PubChem BioAssay AID1159580 (chemical genetic matrix, 2015):
“And” between values parts separate entries of the source, which are not always exact repeats. Equal values may be shown once. The whole screen tested about 5,500 compounds, of which about 2,000 (36%) were called active. Inconclusive results (about 18%) are left out. No stated cut-off is given here; in the data, active means normalized growth mostly below about 0.91 (no sharp cut-off); inconclusive means no clear call, values can overlap the other calls; inactive means mostly above about 0.92. This is one part of the list.

Assay: chemical genetic growth profiling, strain panel (AID 1159580);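 further: tested at 20 µM; growth read once vehicle control cultures reached saturation at 30 °C; 1 = growth at the plate median or of vehicle wells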
Settings: S. cerevisiae deletion strains, growth OD

Measured: normalized growth

C[C@]12CCC(=O)C=C1CCC1C2[C@@H](O)C[C@@]2(C)C1CC[C@]2(O)C(=O)CO (stereo partly drawn)
inactive: locus YAL013W, strain DEP1, stronger effect = lower value 1.02 | locus YAL021C, strain ccr4, stronger effect = lower value 0.984 | locus YAL026C, strain drs2, stronger effect = lower value 0.994 | locus YAL030W, strain snc1, stronger effect = lower value 1.01 | locus YBL061C, strain skt5, stronger effect = lower value 0.987 | locus YBR009C, strain hhf1, stronger effect = lower value 1 | locus YBR021W, strain FUR4, stronger effect = lower value 1.01 | locus YBR023C, strain chs3, stronger effect = lower value 0.979 | locus YBR171W, strain sec66, stronger effect = lower value 0.975 | locus YBR229C, strain ROT2, stronger effect = lower value 1.02 | locus YBR231C, strain swc5, stronger effect = lower value 1 | locus YBR279W, strain paf1, stronger effect = lower value 0.98 | locus YCL011C, strain gbp2, stronger effect = lower value 0.979 | locus YCL016C, strain dcc1, stronger effect = lower value 0.971 | locus YCL029C, strain bik1, stronger effect = lower value 0.995 | locus YCL069W, strain vba3, stronger effect = lower value 1 | locus YCR088W, strain abp1, stronger effect = lower value 0.993 | locus YDL005C, strain med2, stronger effect = lower value 0.99 | locus YDL035C, strain GPR1, stronger effect = lower value 1.02 | locus YDL040C, strain nat1, stronger effect = lower value 1.01 | locus YDL074C, strain BRE1, stronger effect = lower value 1.02 | locus YDL101C, strain DUN1, stronger effect = lower value 1.02 | locus YDL185W, strain tfp1, stronger effect = lower value 1 | locus YDL192W, strain arf1, stronger effect = lower value 0.99 | locus YDR001C, strain nth1, stronger effect = lower value 1 | locus YDR069C, strain doa4, stronger effect = lower value 0.993 | locus YDR101C, strain arx1, stronger effect = lower value 0.974 | locus YDR137W, strain rgp1, stronger effect = lower value 1.01 | locus YDR159W, strain sac3, stronger effect = lower value 0.948 | locus YDR162C, strain NBP2, stronger effect = lower value 1.02 | locus YDR195W, strain ref2 0.974 | locus YDR297W, strain sur2, stronger effect = lower value 1 | locus YDR318W, strain mcm21, stronger effect = lower value 1 | locus YDR334W, strain swr1, stronger effect = lower value 0.981 | locus YDR335W, strain msn5, stronger effect = lower value 0.987 | locus YDR388W, stronger effect = lower value 0.991 | locus YDR392W, strain spt3, stronger effect = lower value 0.899 | locus YDR502C, strain sam2, stronger effect = lower value 1.01 | locus YEL003W, strain gim4, stronger effect = lower value 1.01 | locus YEL037C, strain rad23, stronger effect = lower value 1 | locus YEL061C, strain CIN8 (second series), stronger effect = lower value 0.991 | locus YEL061C, strain CIN8, stronger effect = lower value 1.01 | locus YER015W, strain faa2, stronger effect = lower value 0.996 | locus YER016W, strain bim1, stronger effect = lower value 0.99 | locus YER110C, stronger effect = lower value 0.989 | locus YER111C, strain swi4, stronger effect = lower value 0.981 | locus YER155C, strain BEM2 (second series), stronger effect = lower value 1.01 | locus YER155C, strain BEM2, stronger effect = lower value 1.01 | locus YER167W, strain BCK2, stronger effect = lower value 1.01 | locus YFR010W, strain ubp6, stronger effect = lower value 1.01 | locus YGL078C, strain dbp3, stronger effect = lower value 0.984 | locus YGL086W, strain mad1, stronger effect = lower value 0.988 | locus YGL167C, strain pmr1, stronger effect = lower value 0.987 | locus YGL173C, strain kem1, stronger effect = lower value 0.975 | locus YGL227W, strain vid30, stronger effect = lower value 0.981 | locus YGL240W, strain doc1, stronger effect = lower value 0.971 | locus YGL248W, strain PDE1, stronger effect = lower value 1.02 | locus YGL253W, strain hxk2, stronger effect = lower value 0.99 | locus YGR078C, strain PAC10, stronger effect = lower value 1.03 | locus YGR135W, strain pre9, stronger effect = lower value 1.01 | locus YGR229C, strain SMI1, stronger effect = lower value 1.02 | locus YGR252W, strain gcn5, stronger effect = lower value 1.02 | locus YHR013C, strain ard1, stronger effect = lower value 0.969 | locus YHR027C, strain rpn1, stronger effect = lower value 1.01 | locus YHR030C, strain SLT2, stronger effect = lower value 1.01 and 0.975 | locus YHR079C, strain IRE1 (second series), stronger effect = lower value 0.997 | locus YHR079C, strain IRE1, stronger effect = lower value 0.99 | locus YHR094C, strain hxt1, stronger effect = lower value 0.988 | locus YHR129C, strain ARP1, stronger effect = lower value 1.02 | locus YHR142W, strain chs7, stronger effect = lower value 0.999 | locus YHR200W, strain rpn10, stronger effect = lower value 1.01 | locus YIL066C, strain RNR3, stronger effect = lower value 1.02 | locus YIL073C, strain SPO22, stronger effect = lower value 1.02 | locus YIL125W, strain kgd1, stronger effect = lower value 0.997 | locus YIR030C, strain dcg1, stronger effect = lower value 0.994 | locus YJL092W, strain hpr5, stronger effect = lower value 0.995 | locus YJL095W, strain BCK1 (second series), stronger effect = lower value 1 | locus YJL095W, strain BCK1, stronger effect = lower value 1.04 and 0.981 | locus YJL115W, strain asf1, stronger effect = lower value 0.992 | locus YJL129C, strain trk1, stronger effect = lower value 0.97 | locus YJL134W, strain LCB3, stronger effect = lower value 1.01 | locus YJL154C, strain vps35, stronger effect = lower value 0.991 | locus YJL164C, strain tpk1, stronger effect = lower value 1 | locus YJL166W, strain qcr8, stronger effect = lower value 1.02 | locus YJL168C, strain set2, stronger effect = lower value 0.999 | locus YJL187C, strain SWE1 (second series), stronger effect = lower value 1.02 | locus YJR043C, strain POL32, stronger effect = lower value 1.03 | locus YJR066W, strain TOR1, stronger effect = lower value 0.922
